Assay outcomes as filed in PubChem BioAssay.
The list is not random: actives were taken first. Their share in the collection is about 3%.
Wnt act – activates Wnt/beta-catenin signaling in a reporter cell assay | activator, plate reader | activation, % at 9.35 µM | actives 1.2% (n = 300,000); in the data active means activation above about 30%, passing the limit was not always enough; inconclusive means no clear call, values can overlap the other calls;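 further: 0% = neutral control wells and 100% = positive control wells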
Glyco luc inh – N-linked glycosylation inhibition. AID 588692. D54 ERlucT glycosylation luciferase reporter, 24 h; percent of 100 nM tunicamycin response. actives 0.23% (n = 360,000). reporter increase, % at 12.5 µM;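 active means mean luciferase reporter signal, scaled so untreated is 0 and the glycosylation-blocking control 100, at or above a set limit in every replicate; inconclusive means mean reaches the limit but not every replicate does; inactive means mean below the limit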;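 further: luciferase carries N-glycosylation sites so blocking glycosylation raises the light; 0% = median of neutral control wells and 100% = median of 100 nM tunicamycin wells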
Vif imaging – HIV Vif inhibition; HEK293T cells, Vif self-association by quenched fluorescence, imaging, 24 h; inhibition, % at 7.49 µM; actives 0.35% (n = 340,000); AID 602346; in the data active means inhibition above about 50%, passing the limit was not always enough; inconclusive means no clear call, values can overlap the other calls; inactive means below about 31%
MITF TRPM1 HTS – MITF TRPM1 promoter activation in melanoma cells; SK-MEL-5 TRPM1-promoter luciferase, 24 h; % of positive control, neutral wells = 0; AID 588334; activation, % at 12.5 µM; actives 0.75% (n = 300,000);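 active means mean activation of at least 80% with every replicate also reaching 80%; inconclusive means mean reaches 80% but some replicate falls short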;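 further: 0% = neutral control wells and 100% = parthenolide positive control wells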
esBAF inh – inhibitors of esBAF chromatin remodeling in mouse ES cells. Bmi1-luciferase knock-in reporter, 24 h; 100% = twice the neutral-well signal. AID 602393. reporter increase, % at 12.5 µM. actives 2% (n = 350,000); in the data active means activation above about 40%; inconclusive means no clear call, values can overlap the other calls;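 further: 0% = median of the plate's neutral control wells and 100% = double that signal; a rise in the Bmi1 reporter signal indicates esBAF inhibition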
PfHsp90 set2 – inhibits growth of yeast expressing Plasmodium falciparum Hsp90 | S. cerevisiae expressing PfHsp90, BacTiter-Glo ATP, 48 h; yeast lacking PDR1 and PDR3 efflux regulators | inhibition, % at 9.4 µM | actives 0.32% (n = 310,000) | AID 504621;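 active means every replicate shows inhibition above about 80%, whatever the replicate mean, limit read from the data; inconclusive means mean inhibition reaches the set limit but some replicate falls short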;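 further: 0% = DMSO neutral controls and 100% = 20 µM radicicol positive controls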
Numbers without * were called inactive; ? = inconclusive; . = no result shown.

SMILES	Wnt act	Glyco luc inh	Vif imaging	MITF TRPM1 HTS	esBAF inh	PfHsp90 set2
COc1ccc(CCC(=O)Nc2nc3ccccc3[nH]2)cc1	.	-0.3	-4.0	39.9	46.0*	2.2
Cc1ccc(S(=O)(=O)N(C)C[C@@H]2Oc3ccc(NC(=O)C4CCCCC4)cc3C(=O)N([C@@H](C)CO)C[C@@H]2C)cc1	.	.	.	.	-1.1	.
Clc1cc2c(c(CSc3nc4ccccc4n4cccc34)c1)OCOC2	0.1	-2.3	76.2*	6.8	-7.2	-10.9
Clc1ccc(-n2ncc3c(NCc4ccco4)ncnc32)cc1	59.9*	15.3	-4.4	.	52.0*	-14.4
O=C(NC(=S)Nc1nc2ccccc2s1)c1ccco1	52.6*	-5.8	-0.4	-0.4	.	-6.9
O=C(Nc1ccccc1N1CCOCC1)c1ccc(N2CCOCC2)c([N+](=O)[O-])c1	-7.3	4.4	0.5	22.7	.	-11.5
CCCNC(=O)C1(C)CCN(C(=O)c2ccc3c(c2)CCO3)C1 (stereo unspecified)	-3.4	2.6	12.2	.	-1.6	.
CCC(=O)NNC(=O)CCC(=O)Nc1ccc(C)cc1C	-7.1	0.7	-3.4	18.9	8.0	0.3
O=C(c1ccc(Cl)c(Cl)c1)c1cnc(Nc2ccccc2)s1	0.0	0.1	8.7	12.8	-4.1	-14.3
COc1ccccc1OCC(=O)Nc1ncc(C)s1	36.1*	-11.3	-2.8	79.9	9.5	-25.4
COc1ccc(CCN(Cc2ccccn2)C(=S)Nc2cccc(C)c2)cc1OC	44.7*	0.6	8.2	6.1	-3.4	3.9
COc1ccc(-c2csc(Nc3cccnc3)n2)cc1	.	6.5	5.1	42.5	.	9.9
COc1cc2c(cc1NCc1ccccn1)oc1ccccc12	24.4	0.4	-3.2	24.3	45.5*	-4.0
O=C(CSc1ccc(-c2nc3ccccc3[nH]2)cn1)Nc1ccc2c(c1)OCCO2	.	8.3	55.0*	146.3*	46.2*	-21.4
CCCCC(=O)NC(c1cccc([N+](=O)[O-])c1)c1ccc2cccnc2c1O (stereo unspecified)	-0.6	-12.6	0.4	.	-57.3	115.0*
O=c1cc(-c2ccc(O)c(O)c2)oc2cc(O)cc(O)c12	9.3	-2.8	-4.6	100.9*	24.7	-0.8
Cn1c(CNc2ccc(F)cc2)nc2ccccc21	5.9	-3.0	6.8	.	68.5*	12.8
COc1cc(OC)cc(C(=O)NCC(=O)Nc2ccc(C)c(Cl)c2)c1	45.7*	0.5	-4.9	10.9	0.0	-14.5
COCCSc1nnc(NC(=O)c2ccc3c(c2)OCO3)s1	46.9*	0.1	-2.2	37.9	.	-37.9
COc1cccc2c1OCC/C2=N\NC(=O)COc1ccccc1C	8.9	0.4	4.6	-2.2	.	-9.0
CC(C)(C)c1cnnn1-c1ccc(NC(=O)c2ccc3c(c2)OCO3)cc1	.	-2.1	.	32.4	44.0*	-3.7
COc1ccc(S(=O)(=O)N2CCCCCC2)cc1C(=O)NC1(C)CCS(=O)(=O)C1 (stereo unspecified)	-1.1	-1.0	0.2	-2.9	4.9	-4.0
Cc1cccc(NC(=O)c2nc[nH]c2C(=O)N[C@@H](C)CO)c1	-1.2	3.3	8.4	.	0.1	.
N#Cc1cccc(NC(=O)CNC(=O)Cc2ccccc2)c1	-3.7	-0.1	-2.6	-2.9	-5.5	-31.9
COc1ccccc1-c1cnc2c(Nc3cccc(OC(F)(F)C(F)F)c3)nccn12	-0.9	3.9	-5.7	.	13.6	.
SMILES	Wnt act	Glyco luc inh	Vif imaging	MITF TRPM1 HTS	esBAF inh	PfHsp90 set2
CC1(C2CC2)NC(=O)N(CC(=O)N2CCN(c3cccc(C(F)(F)F)c3)CC2)C1=O (stereo unspecified)	-0.5	-3.1	-21.3	2.6	0.1	2.4
Cc1ccc2nc(-c3ccc(SCC(=O)Nc4nnc(C)s4)nc3)[nH]c2c1	.	102.4*	1.4	6.5	.	-24.1
Cc1cc(C)n2c(Br)c(CSc3nc4ccccc4s3)nc2n1	.	-0.8	-13.6	71.0	48.4*	-15.0
C=C(C)C1CC=C(C)/C(=N/NC(=O)c2ccoc2C)C1 (stereo unspecified)	.	0.1	8.2	28.8	72.8*	-8.5
COc1ccc2oc(C(=O)C3CC3)c(N)c2c1	3.5	-1.0	-3.4	75.4	66.6*	2.7
Cc1ccc(CNC(=O)Nc2cccs2)cc1	.	-4.6	.	37.2	54.2*	-4.6
CCOC(=O)c1sc(N/N=C/c2cccc(C)c2)nc1C	18.3	0.5	18.7	98.6*	57.9*	-18.8
COc1ccc(/C=C/c2nc(-c3ccccc3O)n(-c3ccccc3)n2)cc1	-0.5	1.6	-8.5	18.0	2.2	12.7
O/C(=C\c1nc2ccccc2nc1/C=C(\O)c1ccccc1)c1ccccc1	.	-2.8	4.9	26.7	6.5	-8.3
CCN(CC(=O)NCc1ccc(Cl)cc1)C(=O)CSc1ccc(F)cc1	-0.9	-1.4	6.8	1.7	.	6.1
CC1CCN(CCCNC(=O)c2ccc3c(=O)n(CCc4ccccc4)c(=O)[nH]c3c2)CC1	0.9	-6.0	51.9*	.	8.5	.
COc1ccc(CCNC(=O)C2CCN(C(=O)c3ccc(Cl)cc3)CC2)cc1	0.4	-0.5	4.3	-2.3	-1.8	2.7
COc1cccc(/C=C/C(=O)OCC(=O)N2CCCC2)c1OC	4.9	-0.1	.	-1.8	8.3	29.3
C[C@H](CO)N1C[C@H](C)[C@@H](CN(C)Cc2ccc(-c3ccccc3)cc2)Oc2ccc(NC(=O)Nc3ccc(C(F)(F)F)cc3)cc2C1=O	.	.	.	.	2.0	.
COc1cc(NC(=S)NC(=O)C(C)C)ccc1NC(=O)c1cc2ccccc2o1	-1.8	-9.7	1.8	0.9	2.0	30.1
O=S(=O)(c1cccs1)N1CN(Cc2ccco2)c2nc3ccccc3nc21	7.3	-2.0	-12.1	11.4	18.5	34.7
O=C(CN1CCN(c2cccc(Cl)c2)CC1)NCc1ccccc1	10.8	2.5	9.0	-3.6	-0.8	-6.3
COc1cc(CCC(=O)N2CCN(c3cccc(C)c3C)CC2)cc(OC)c1OC	1.1	-0.1	.	-1.7	11.0	1.9
COc1cccc(OCc2cc(C(=O)NC(C)c3cnn(C)c3C)no2)c1 (stereo unspecified)	9.1	2.3	-4.1	45.0	43.8*	3.8
COc1ccc(/C=N/NC(=O)c2sccc2OCc2ccc(F)cc2)cc1OC	-3.0	38.0*	8.9	9.4	5.3	-4.3
CC1CCCC(NC(=O)c2cccs2)C1C (stereo unspecified)	2.7	-2.9	9.4	20.0	42.6*	19.8
O=C1C=CC(=O)N1c1cccc(-c2ccccc2)c1	-3.6	2.0	5.7	-38.1	.	106.8*
Cc1ccsc1/C=N/NC(=S)NCCc1ccccc1	-1.4	1.4	-5.0	3.2	-1.7	-7.0
O=C(N/N=C\c1cccc(Cl)c1)c1n[nH]c2c1CCCC2	?	-3.7	0.0	100.4*	.	-0.6
COC(=O)C(C)N1C(=O)S/C(=C/c2cc(C)n(-c3ccccn3)c2C)C1=O (stereo unspecified)	57.0*	-11.2	.	20.2	-8.8	-16.7
CCNC(=O)C[C@H]1CC[C@H]2[C@H](COc3ccc(NC(=O)Nc4ccc(F)cc4)cc3C(=O)N2C)O1	.	.	.	.	-2.9	.
COC(=O)C(NC(=O)c1ccccc1Cl)(Nc1ncc(S(=O)(=O)c2ccc([N+](=O)[O-])cc2)s1)C(F)(F)F (stereo unspecified)	-5.9	-1.6	2.6	.	-11.3	.
O=C1c2ccccc2S(=O)(=O)N1CC1CC(c2ccccc2)=NO1 (stereo unspecified)	.	-1.5	0.1	72.1	?	-5.5
CC1CCN(c2ccc(NC(=O)c3cccnc3)cc2)CC1	36.7*	-0.3	3.6	.	31.7	.
